Inconclusive results are not listed. Calls of active or inactive are those of the source. Unless noted, the call rests on the fitted dose curve; in most records, active means well fitted curve in either direction with a large enough effect (not every such curve was filed as active); inconclusive means small, poorly fitted or top-dose-only effect, or another doubt; inactive means flat fitted curve, though single readings scatter.
Tests used:
[1] = AP1 Signaling Pathway (AID 357); settings: ME-180 AP-1-bla reporter, EGF-induced, beta-lactamase ratio, 5 h; at 17.2 µM (top of the series) unless noted; further: on the % scale 0 is the no-effect control and ±100 the full control effect
Method in brief: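 AP-1-bla ME-180 cells with beta-lactamase reporter under AP-1 response element, stimulated with EC50 EGF; compounds titrated, 5 hours at 37 degrees Celsius. CCF4 read at 460/530 nm ratio; positive and negative modulators judged by AC50.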

[2] = NFAT Signaling Pathway (AID 444); settings: Jurkat NFAT-bla M1, carbachol, beta-lactamase ratio, 5 h; at 17.2 µM (top of the series) unless noted;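 further: carbachol stimulus at about its EC50 of 1 µM final; on the % scale 0 is the no-effect control and ±100 the full control effect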
Method in brief: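 Jurkat cells with NFAT-driven β-lactamase reporter and co-expressed M1 receptor, stimulated with carbachol (final 1 uM, ~EC50), compound titration, 5 h at 37 °C. CCF4 loaded 1 h at RT; 460/530 nm ratio gave %activity and AC50.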

[3] = Stat Signaling Pathway (AID 446); settings: ME-180 SIE beta-lactamase reporter, IL-6 stimulated, 5 h; at 17.2 µM (top of the series) unless noted;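 further: ME-180 cervical cancer cells given 40 pM IL-6 alongside compound; SIE-controlled beta-lactamase reporter measured as 460/530 nm FRET emission ratio; on the % scale 0 is the no-effect control and ±100 the full control effect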
Method in brief: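 ME-180 SIE-bla cells; overnight plating; cpd + IL-6 40 pM, 5 h, 37 C; LiveBLAzer 2.5 h RT; 460/530 nm emission ratio. Normalized to 300 pM IL-6 and 125 nM JAK inhibitor controls.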

[4] = biological target: Glucocorticoid receptor (Homo sapiens) (UniProt P04150); experiment: GR-GFP Redistribution (AID 450;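 active means compounds whose dose series gives a full or clear partial fitted curve of increased nuclear translocation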; further: potency means the concentration at half of the fitted maximal effect)
Chain of Glucocorticoid receptor (Homo sapiens) (P04150 whole entry, looked up): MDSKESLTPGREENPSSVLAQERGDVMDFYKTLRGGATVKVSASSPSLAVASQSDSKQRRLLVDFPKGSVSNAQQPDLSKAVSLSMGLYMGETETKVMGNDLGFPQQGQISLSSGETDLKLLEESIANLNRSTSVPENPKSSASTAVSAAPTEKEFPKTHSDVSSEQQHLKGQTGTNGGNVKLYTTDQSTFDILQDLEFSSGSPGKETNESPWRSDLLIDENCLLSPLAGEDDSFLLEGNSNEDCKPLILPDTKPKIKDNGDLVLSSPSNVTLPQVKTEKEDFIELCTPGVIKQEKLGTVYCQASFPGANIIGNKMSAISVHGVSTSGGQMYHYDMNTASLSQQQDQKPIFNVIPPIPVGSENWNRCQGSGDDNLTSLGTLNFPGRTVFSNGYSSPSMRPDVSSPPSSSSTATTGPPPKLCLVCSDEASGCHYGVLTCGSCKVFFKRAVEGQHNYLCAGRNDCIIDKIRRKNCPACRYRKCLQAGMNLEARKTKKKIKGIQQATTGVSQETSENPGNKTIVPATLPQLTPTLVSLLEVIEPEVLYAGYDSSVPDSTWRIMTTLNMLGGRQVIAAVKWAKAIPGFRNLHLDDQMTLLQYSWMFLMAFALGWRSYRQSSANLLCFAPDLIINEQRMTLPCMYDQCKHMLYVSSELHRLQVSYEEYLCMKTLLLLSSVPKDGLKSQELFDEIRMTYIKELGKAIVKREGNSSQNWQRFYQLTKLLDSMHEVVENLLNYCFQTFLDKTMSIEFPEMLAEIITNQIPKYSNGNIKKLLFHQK

[5] = biological target: Glucocorticoid receptor (Homo sapiens) (UniProt P04150); experiment: qHTS assay for small molecule agonists of glucocorticoid receptor signaling (AID 588532; active means well fitted curve in the direction sought with a large enough effect in the signal ratio, with a control signal flat; the % refers to the signal ratio;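 further: 100% = dexamethasone at 0.1 µM and 0% = DMSO only wells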); settings: HeLa MMTV-bla, beta-lactamase ratio, agonist, 18 h; stronger effect = higher value; percent of dexamethasone control, DMSO zero
Method in brief: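 MMTV-bla HeLa beta-lactamase reporter cells in 1% charcoal/dextran FBS medium, compounds up to 92 uM for 18 h at 37 C, CCF4 readout; normalized to 0.1 uM dexamethasone (100%), EC50 and efficacy from Hill fits.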

[6] = biological target: Glucocorticoid receptor (Homo sapiens) (UniProt P04150); experiment: qHTS assay for small molecule antagonists of glucocorticoid receptor signaling (AID 588533; active means well fitted inhibition curve with a large enough effect in the signal ratio, with a control signal flat, not every such curve was filed as active; the % refers to the signal ratio;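 further: cells stimulated with 2 nM dexamethasone as agonist; on the % scale 0 is the no-effect control and ±100 the full control effect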)
Method in brief: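 Antagonist-mode qHTS: compound titrations added to GRE-bla HeLa cells, then dexamethasone 2 nM final; 18 h, 37 C. CCF4 FRET fluorescence normalized to dexamethasone and DMSO; IC50 from Hill fit.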

[7] = biological target: Peroxisome proliferator-activated receptor gamma (Homo sapiens) (UniProt P37231); experiment: qHTS assay for small molecule antagonists of peroxisome proliferator-activated receptor gamma signaling (AID 588537; active means well fitted inhibition curve with a large enough effect in the signal ratio, with a control signal flat, not every such curve was filed as active; the % refers to the signal ratio;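 further: reporter cells co-stimulated with 50 nM rosiglitazone agonist during compound treatment; % of control where 0% means no effect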)
Chain of Peroxisome proliferator-activated receptor gamma (Homo sapiens) (P37231 whole entry, looked up): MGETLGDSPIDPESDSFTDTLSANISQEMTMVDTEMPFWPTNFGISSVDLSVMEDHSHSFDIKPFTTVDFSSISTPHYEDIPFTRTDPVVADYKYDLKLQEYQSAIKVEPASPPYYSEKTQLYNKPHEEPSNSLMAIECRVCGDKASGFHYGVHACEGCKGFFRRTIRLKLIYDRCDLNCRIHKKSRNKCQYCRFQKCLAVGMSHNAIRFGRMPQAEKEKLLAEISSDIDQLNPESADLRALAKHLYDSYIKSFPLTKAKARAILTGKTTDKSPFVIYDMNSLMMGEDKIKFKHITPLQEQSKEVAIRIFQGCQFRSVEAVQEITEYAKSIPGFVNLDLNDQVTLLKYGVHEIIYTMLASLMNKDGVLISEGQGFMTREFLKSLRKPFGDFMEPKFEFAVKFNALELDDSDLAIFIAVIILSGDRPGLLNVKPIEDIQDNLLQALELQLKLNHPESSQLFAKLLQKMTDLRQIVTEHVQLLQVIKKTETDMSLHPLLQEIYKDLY
Method in brief: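 Step one: plate 3000 HEK293 UAS-bla cells per well in medium with 1% stripped serum and hold 6-6.5 h at 37 C. Step two: add compound and 50 nM agonist for 16 h. Step three: CCF4 loading, fluorescence read.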

[8] = qHTS assay for small molecule agonists of the antioxidant response element (ARE) signaling pathway (AID 651741; active means well fitted activation curve with a large enough effect in the signal ratio; the % refers to the signal ratio; further: potency means the concentration at half of the fitted maximal effect)
Method in brief: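 HepG2 ARE-bla cells plated at 2,000 cells/well and incubated 5 h at 37 C/5% CO2 received 23 nL compound in DMSO. After 16 h at 37 C, LiveBLAzer B/G FRET substrate was applied for 2 h at room temperature and fluorescence read.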

[9] = biological target: Peroxisome proliferator-activated receptor alpha (Homo sapiens) (UniProt Q07869); experiment: qHTS assay for small molecule agonists of the peroxisome proliferator-activated receptor alpha (PPARalpha) signaling pathway (AID 651778; active means well fitted curve in the direction sought with a large enough effect; an effect the other way counts as inactive or inconclusive; further: % of control where 0% means no effect); settings: PathHunter PPARalpha complementation, chemiluminescence, 6 h; max response: stronger effect = higher value
Chain of Peroxisome proliferator-activated receptor alpha (Homo sapiens) (Q07869 whole entry, looked up, the tested form may be a part): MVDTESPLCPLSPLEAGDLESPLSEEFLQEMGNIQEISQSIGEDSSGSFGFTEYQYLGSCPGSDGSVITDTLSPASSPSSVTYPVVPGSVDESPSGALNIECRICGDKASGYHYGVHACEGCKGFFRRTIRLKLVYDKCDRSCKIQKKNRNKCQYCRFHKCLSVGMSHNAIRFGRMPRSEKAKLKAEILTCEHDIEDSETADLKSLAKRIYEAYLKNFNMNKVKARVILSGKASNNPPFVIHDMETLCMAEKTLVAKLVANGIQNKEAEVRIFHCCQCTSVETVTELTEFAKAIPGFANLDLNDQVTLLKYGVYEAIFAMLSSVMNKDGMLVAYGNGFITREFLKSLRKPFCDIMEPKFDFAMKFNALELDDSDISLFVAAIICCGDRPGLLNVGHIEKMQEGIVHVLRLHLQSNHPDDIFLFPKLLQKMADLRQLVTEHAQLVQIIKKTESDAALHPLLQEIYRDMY
Method in brief: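 Enzyme-fragment complementation assay in which ligand-bound PPARalpha translocates and forms an active enzyme that generates chemiluminescence. Cells were plated overnight, exposed to compound for 6 hr at 37 C, and then given detection reagent for 60 min at room temperature.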

[10] = qHTS assay for small molecule agonists of the antioxidant response element (ARE) signaling pathway measured by Nrf2-dependant transcriptional activity - cell viability counter screen (AID 720653; active means well fitted curve in the direction sought with a large enough effect in the repeat runs; an effect the other way counts as inactive or inconclusive; further: on the % scale 0 is the no-effect control and ±100 the full control effect); settings: ARE-bla HepG2 viability, CellTiter-Glo ATP luminescence, 16 h; max response: stronger effect = lower value
Method in brief: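 ARE-bla HepG2 cells treated with compounds for 16 h at 37C; this counter screen measures viability as intracellular ATP by CellTiter-Glo luminescence after 30 min at room temperature.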

[11] = qHTS assay for cell viability of HEK293 cells (AID 743288; active means well fitted curve in the direction sought with a large enough effect; an effect the other way counts as inactive or inconclusive; further: on the % scale 0 is the no-effect control and ±100 the full control effect; nearly all actives have a fitted effect of over 50% in size); settings: ATP luminescence (CellTiter-Glo), 18 h; max response: stronger effect = lower value
Method in brief: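 Parental HEK293 cells, 2,000 per well, preincubated at least 5 h at 37 C, then exposed to compounds in DMSO for 18 h at 37 C. Viability by CellTiter-Glo ATP luminescence after 30 min at room temperature.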

[12] = qHTS assay for cell viability of the p53RE-bla HCT-116 cell line (AID 743292; active means well fitted curve in the direction sought with a large enough effect; an effect the other way counts as inactive or inconclusive; further: on the % scale 0 is the no-effect control and ±100 the full control effect; nearly all actives have a fitted effect of over 55% in size)
Method in brief: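 Compound-exposed HCT-116 (p53RE-bla) cells, 4,000 per well, were kept 16 h at 37 C following a 5 h preincubation. Cell number was estimated from total ATP by CellTiter-Glo luminescence read after 30 min at room temperature.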

[13] = biological target: Nuclear receptor subfamily 1 group I member 2 (Rattus norvegicus) (UniProt Q9R1A7); experiment: qHTS assay for small molecule activators of the rat pregnane X receptor (rPXR) signaling pathway (AID 651751; call rule not given here; further: 0% is about no effect); settings: rPXR reporter cells, luciferase (One-Glo), 24 h
Chain of Nuclear receptor subfamily 1 group I member 2 (Rattus norvegicus) (Q9R1A7 whole entry, looked up): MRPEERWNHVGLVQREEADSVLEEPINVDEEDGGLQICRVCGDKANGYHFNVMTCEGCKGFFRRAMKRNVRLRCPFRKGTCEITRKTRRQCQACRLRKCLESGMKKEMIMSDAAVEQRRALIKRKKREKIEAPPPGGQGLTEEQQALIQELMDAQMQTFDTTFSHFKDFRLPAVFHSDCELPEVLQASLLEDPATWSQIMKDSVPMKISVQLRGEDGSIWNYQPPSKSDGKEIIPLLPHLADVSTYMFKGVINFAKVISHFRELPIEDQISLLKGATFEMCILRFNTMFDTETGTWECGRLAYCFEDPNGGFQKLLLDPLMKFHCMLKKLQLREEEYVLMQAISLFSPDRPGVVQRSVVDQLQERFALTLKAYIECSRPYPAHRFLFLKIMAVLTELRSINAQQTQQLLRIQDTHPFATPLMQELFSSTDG

[14] = qHTS Assay for Identification of Small Molecule Agonists for Hypoxia Response Element Signaling Pathway (AID 914; active means well fitted activation curve with a large enough effect in the signal ratio, with a control signal flat, not every such curve was filed as active; the % refers to the signal ratio; further: % of control where 0% means no effect); settings: ME-180 (cervical carcinoma) HRE-bla reporter, beta-lactamase ratio, CoCl2, 17 h; activation: stronger effect = higher value
Method in brief: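 HRE-bla ME-180 assay for agonist-like enhancement of an EC50 CoCl2 stimulus: 17 h at 37 degrees Celsius, CCF4 for 2.5 h, ratiometric 460/530 nm signal converted to %Activity and fitted to AC50.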

[15] = biological target: Mitogen-activated protein kinase 10 (Mus musculus) (UniProt Q61831); experiment: JNK3 AlphaScreen Assay (AID 530)
Method in brief: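 qHTS format: compounds tested as titrations against IL-1beta/TNF-alpha-activated HepG2 lysate JNK3 with biotin-GST-cJun substrate and 10 uM ATP at room temperature. Loss of anti-phospho-cJun AlphaScreen signal indicates inhibition.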

[16] = biological target: 3',5'-cyclic-AMP phosphodiesterase 4B (Homo sapiens) (UniProt Q07343); experiment: qHTS Assay for Inhibitors of PDE-IV (AID 607; active means well fitted activation curve with a large enough effect in the main read-out, with a control signal flat, not every such curve was filed as active; further: % of control where 0% means no effect)
Chain of 3',5'-cyclic-AMP phosphodiesterase 4B (Homo sapiens) (Q07343 whole entry, looked up): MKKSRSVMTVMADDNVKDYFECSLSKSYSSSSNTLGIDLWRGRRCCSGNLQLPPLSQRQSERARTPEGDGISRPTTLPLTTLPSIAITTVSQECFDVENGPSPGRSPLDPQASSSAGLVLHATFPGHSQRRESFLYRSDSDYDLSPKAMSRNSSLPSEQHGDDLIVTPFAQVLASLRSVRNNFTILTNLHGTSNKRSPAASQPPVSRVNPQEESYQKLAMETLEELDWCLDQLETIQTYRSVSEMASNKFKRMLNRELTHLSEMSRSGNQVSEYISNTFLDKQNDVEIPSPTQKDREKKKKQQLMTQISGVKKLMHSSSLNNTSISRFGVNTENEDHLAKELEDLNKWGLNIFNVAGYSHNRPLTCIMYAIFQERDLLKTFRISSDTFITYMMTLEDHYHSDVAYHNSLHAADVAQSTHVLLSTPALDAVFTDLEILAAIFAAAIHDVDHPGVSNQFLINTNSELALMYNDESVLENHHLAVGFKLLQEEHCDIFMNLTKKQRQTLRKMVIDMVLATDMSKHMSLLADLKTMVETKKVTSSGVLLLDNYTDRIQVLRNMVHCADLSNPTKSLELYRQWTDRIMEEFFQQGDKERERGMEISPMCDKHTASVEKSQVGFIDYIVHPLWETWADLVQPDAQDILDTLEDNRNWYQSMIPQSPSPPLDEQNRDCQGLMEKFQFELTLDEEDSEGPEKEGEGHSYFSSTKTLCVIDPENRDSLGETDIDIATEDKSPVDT
Method in brief: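 ACTOne HEK293 cells carry a modified cAMP-gated CNG channel and express endogenous PDE4; plated 1000 cells/well, compounds up to 22.9 uM final. Membrane-potential dye fluorescence (ex 535/em 590) was read; parental cells received 10 uM forskolin + 100 uM RO 20-1724.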

O=c1oc2cc(O)ccc2c2oc3cc(O)ccc3c12
inactive: activity change, negative = inhibition [1] 5.61% | activity change, negative = inhibition [2] 3.33% | activity, negative = inhibition [3] -5.07% | Potency [4] > 20.6 µM | activation [5] -5.79% | Potency [6] | Potency [7] | max response [9] -1.88% | max response [10] -3.33% | max response [11] -9.05% | Potency [12] | max response [13] 3.73%
active: Potency [8] 54.5 µM

CCOc1ccc(C2C(C#N)=C(N)SC(N)=C2C#N)cc1OC
inactive: activity change, negative = inhibition [1] 0.186% | activity change, negative = inhibition [2] 10.8% | activity, negative = inhibition [3] -5.25% | Potency [4] > 20.6 µM | activation [14] -15.3%

COc1ccc(-n2c(=O)c(CCc3ccccc3)nc3cnc(N4CCNCC4)nc32)cc1
inactive: activity change, negative = inhibition [1] 4.61% [at 7.69 µM] | activity change, negative = inhibition [2] 7.43% [at 7.69 µM] | activity, negative = inhibition [3] 0.474% [at 7.69 µM] | Potency [4] > 9.22 µM | Potency [15] | Potency [16]

COc1cc(C)cc2c(-c3c(O)cc(O)c4c3C[C@H](C)N[C@@H]4C)cc(-c3cc(-c4c(O)cc(O)c5c4C[C@H](C)N[C@@H]5C)c4cc(C)cc(OC)c4c3O)c(O)c12
inactive: activity change, negative = inhibition [1] 6.28% [at 7.69 µM] | activity change, negative = inhibition [2] 9.14% [at 7.69 µM] | activity, negative = inhibition [3] 5.82% [at 7.69 µM] | Potency [4] > 46 µM | activity change, negative = inhibition [15] -9.73% [at 11.4 µM] | Potency [16]

O=C(NC1(C(F)(F)F)C(=O)Nc2c1c(=O)[nH]c(=O)n2Cc1ccco1)C1CCCCC1 (stereo not given)
inactive: activity change, negative = inhibition [1] -8.35% | activity change, negative = inhibition [2] -10.2% | activity, negative = inhibition [3] -2.02% | Potency [4] > 20.6 µM | activation [14] -5.1%

CC(=O)N1CCN(c2nc(CC(C)C)c3c(c2C#N)CCC3)CC1
inactive: activity change, negative = inhibition [1] -24.1% | activity change, negative = inhibition [2] -8.91% | activity, negative = inhibition [3] -3.38% | Potency [4] > 20.6 µM | activation [14] 24.5%

Cc1cccc(-n2ncc3c(NCc4ccco4)ncnc32)c1
inactive: activity change, negative = inhibition [1] -15.1% | activity change, negative = inhibition [2] -12.4% | activity, negative = inhibition [3] -20.3% | Potency [4] > 20.6 µM | activation [14] 8.46%

COC(=O)c1[nH]c(C)c(/C(O)=C2\C(=O)C(=O)N(CCN3CCOCC3)C2c2ccccc2OC)c1C (stereo not given)
inactive: activity change, negative = inhibition [1] 3.47% | activity change, negative = inhibition [2] 17.3% | activity, negative = inhibition [3] -6.01% | Potency [4] > 20.6 µM | activation [14] 0.0679%

CC1(C)CC(=O)C=C(N=CC2=C(O)CC(C)(C)CC2=O)C1
inactive: activity change, negative = inhibition [1] 4.05% | activity change, negative = inhibition [2] -11.2% | activity, negative = inhibition [3] 12.2% | Potency [4] > 20.6 µM | activation [14] -17.7%

COc1ccc(CCn2c(C)ccc2C)cc1OC
inactive: activity change, negative = inhibition [1] -3.97% | activity change, negative = inhibition [2] -16.3% | activity, negative = inhibition [3] -7.94% | Potency [4] > 20.6 µM | activation [14] -9.87%

CNc1nc(C)c(C#N)cc1C(C)=O
inactive: activity change, negative = inhibition [1] -13.3% | activity change, negative = inhibition [2] -1.5% | activity, negative = inhibition [3] -6.02% | Potency [4] > 20.6 µM | activation [14] 6.97%

CC(C)COc1ccc(C(=O)NC(CC(C)C)C(=O)O)cc1 (stereo not given)
inactive: activity change, negative = inhibition [1] -2.73% | activity change, negative = inhibition [2] -7.69% | activity, negative = inhibition [3] 3.82% | Potency [4] > 20.6 µM | activation [14] 11.5%

From PubChem BioAssay (NCATS)
